Each structure is given as a SMILES string. The whole screen tested about 94,000 compounds, of which about 280 (0.3%) were called active. This excerpt belongs to a sample that is enriched for actives. Values without a mark were called inactive.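 How the source made its calls: active means activation above 40%, about the mean plus 3 SD, also judged a hit on visual image review; inconclusive means activation above 40% but not a hit on visual review; inactive means activation not above 40% and no visual hit.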

The results in this text go back to PubChem BioAssay AID819 (Columbia University Molecular Screening Center, 2007).

A short description of the assay: enhancers of NFkB p65 translocation in HUVEC – imaging, IL-1B stimulus, high-content imaging, primary screen (AID 819).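 Further: percent activation is computed from the nuclear over cytoplasmic p65 intensity ratio.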 To be noted: HUVEC IL-1B NFkB p65 nuclear translocation imaging; at 2 µM; active compounds read high.
As for `O=C(COC(=O)c1ccccc1NC(=O)c1ccco1)Nc1ccc2c(c1)OC(F)(F)O2`, the activation is 0.88%. Next, `Cc1cc2c(cc1C)N(C(=O)CN1C(=O)c3ccccc3C1=O)C(C)(C)c1ssc(=S)c1-2`: 17.4%; `CCCN1Cc2cccc(C(=O)Nc3ccc(S(=O)(=O)N4CCCCCC4)cc3)c2C1=O`: 7.44%. Next, `O=C(Nc1ccc(Br)c2cccnc12)c1ccc(Cn2cc([N+](=O)[O-])cn2)o1`: 25.7%; `Cn1c2ccccc2n2c(=O)c(=O)n(CC(=O)c3ccc(F)cc3)nc12`: 47.4% (active). Next, `CCOC(=O)C1=C(C)NC(C)=C(C(=O)OCC)C1c1ccccn1`: 1.56%. As to `COc1ccc(CCN(C(=O)COc2ccccc2)c2nc(-c3ccccc3)cs2)cc1OC`, the activation was 4.5%.

Turning to `CC(=O)c1ccc(Oc2cc(C)nc(-n3nc(C)cc3C)n2)cc1`, the activation was -11.2%.

For `CCOC(=O)C1(S(=O)(=O)c2ccccc2)CCN(Cc2ccccc2)CC1`, the activation was 2.52%. Next, `COC(=O)c1cc(OC)c(OC)cc1NC(=O)CSc1ccc(C)cc1`: -0.33%; `CCn1c(COc2ccc(OC)cc2)nnc1SCC(=O)Nc1cc(OC)ccc1OC`: 4.96%. In the case of `Cc1cc(O)cc(O)c1C(=O)Cc1cnn(-c2ccccc2)c1`, the activation was -0.94%.

Consider `C/C(=N\NC(=O)c1ccc(C)cc1)C1C(=O)c2ccccc2C1=O`, for which the activation was -6.49%. As for `OCCN(Cc1ccccc1)Cc1ccc(Cl)cc1`, the figure is -4.34%. Regarding `COCc1cc(C(C)=O)ccc1OC`, the activation is 2.42%.

With `Cc1ccc(OCC(=O)Nc2cccc3c2CCCC3)cc1C`, the activation is 13.2%. Next, `COc1ccccc1OCCNc1cc(N2CCOCC2)ccc1[N+](=O)[O-]`: 7.12%; `O=C(CSc1nnnn1-c1ccccc1)NCc1ccco1`: -8.15%; `CC(Oc1ccc(Cl)cc1Cl)C(=O)/C=C/N(C)C` (centres undefined): 4.7%. As for `COc1ccccc1CSc1nc2ccccc2[nH]1`, the figure is 0.73%; as for `O=C(CSCc1ccc([N+](=O)[O-])cc1)Nc1cccc(C(=O)Nc2ccccc2C(=O)O)c1`, 7.87%; as for `CC1CCC2(CC1)NC(=O)N(CC(=O)c1cccn1C)C2=O` (centres undefined), -10.9%. As for `Cc1[nH][nH]c(=O)c1C(c1ccc(-c2ccc(Cl)cc2)o1)c1c(C)[nH][nH]c1=O`, the figure is 49.6% (active); as for `CN(C)/C(CN1CCCCC1)=C1\N=C(c2ccccc2)OC1=O`, 13.1%.

For the compound `Cc1cc([N+](=O)[O-])c(NC2CCCCC2)c([N+](=O)[O-])c1`, the activation was 3.11%. As for `CCOCCOCCC(C(=O)O)P(=O)(c1ccccc1)c1ccccc1` (centres undefined), the figure is 2.8%; as for `O=C(Nc1cc2ccccc2oc1=O)C1CCCCC1`, -8.41%; as for `COC(=O)c1c(NC(=O)CSc2nncs2)sc2c1CCCCC2`, 144% (active). As for `Cc1cccc(-n2ncc(C#N)c2-n2cccc2)c1`, the figure is -2.16%. Next, `CC(C)c1cc(C(N)=O)c(NC(=O)c2cccc(COc3ccc(Br)cc3)c2)s1`: 2.73%; `NC(=NC(=O)c1ccccc1)N1CCOCC1`: 3.72%.

For `O=S(=O)(c1ccc(F)cc1)n1ccc(-c2cnc(-c3ccccc3)s2)n1`, the activation was 5.1%. Next, `COc1ccc(NC(=O)CSc2nc(N)c(-c3ccccc3)c(=O)[nH]2)cc1`: 8.34%; `CCN(CC)CCNc1ccc(Cl)cc1[N+](=O)[O-]`: 11.6%; `CC(C)OC(=O)c1c(NC(=O)c2ccco2)sc2c1CCCC2`: -2.72%. Next, `N#Cc1ccc(Oc2cc(C(F)(F)F)nc(-c3ccccn3)n2)cc1`: 49.2% (active); `CC1CCc2c(c3ccccc3[nH]c2=O)O1` (centres undefined): -2.19%; `CCOC(=O)NNC(=O)c1ccc(Cl)cc1`: -2.19%. Next, `Cc1cccc(N2CCN(C(=O)CN(C)S(=O)(=O)c3ccc4c(c3)CCC(=O)N4)CC2)c1C`: -2.04%. Regarding `O=C1C(=O)N(c2ccccc2)c2ccccc21`, the activation is -1.05%. Next, `CCN1CCN(Cc2c(O)ccc3c(=O)c(-c4ccc(OC)c(OC)c4)c(C(F)(F)F)oc23)CC1`: 65.5% (active); `CN(C)/C=C/C(=O)c1ccccc1F`: -2.94%; `CC(C)c1ccc(NC(=O)CCN2C(=O)c3ccc([N+](=O)[O-])cc3C2=O)cc1`: 6.09%. With `CC(=O)c1cnc(SCCN2C(=O)c3ccccc3C2=O)nc1C`, the activation is -4.03%. As for `Cc1cc(C(=O)OCC(=O)Nc2ccc(F)c(F)c2)c(C)o1`, the activation was -18.7%.

For the compound `CCOC(=O)/C(=C\c1ccc([N+](=O)[O-])cc1)C(=O)c1cc(C(C)=O)c(Nc2ccccc2)s1`, the activation was -4.36%.

In the case of `CCOC(=O)C1=NNC2(c3ccc(Cl)cc3)C(=O)N(c3cc(C)cc(C)c3)C(=O)C12` (centres undefined), the activation is -2.6%. Next, `O=C(COc1ccc2ccccc2c1)N1CCN(C(=O)c2cccs2)CC1`: -12.1%; `O=C(CN1CCN(S(=O)(=O)c2ccc3ccccc3c2)CC1)NC(=O)NC1CCCCC1`: -3.21%.

With `O=c1c(-c2ccc3c(c2)OCCO3)c(C(F)(F)F)oc2cc(O)cc(O)c12`, the activation is 9.87%. On to `Brc1cnc(N2CCCC2)nc1N1CCCCC1`, for which the activation was 41.1% (active).

Take `CC(=O)NC1=NN(C(C)=O)C(C)(c2ccc(Cl)s2)S1` (centres undefined): the activation was -0.11%. Next, `COc1ccc(NC(=O)CCN2CCCC2)c(OC)c1`: -7.64%; `O=C(NC1CCCCC1)c1cc([N+](=O)[O-])ccc1N1CCOCC1`: -1.25%. As for `O=C(Nc1ccccc1[N+](=O)[O-])C1C(c2ccccc2)=C1c1ccccc1`, the figure is -5.91%. For `CCOC(=O)CC(=O)CSc1nc(-c2ccccc2)cc(-c2ccc(Cl)cc2)c1C#N`, the activation is 5.19%.

Regarding `COc1ccc(OCC(=O)NN2Cc3ccccc3C2=N)cc1`, the activation is 12.3%. As for `CC(=O)c1ccc2c(ccc3ccccc32)c1`, the figure is 8.21%.

For the compound `O=C(Cc1ccccc1)Nc1c(C(=O)N2CCCCCC2)cnn1-c1ccccc1`, the activation was -2.59%.

With `c1ccc(-c2csc(N3CCc4ccccc4C3)n2)cc1`, the activation was -1.32%. Turning to `CCOC(=O)c1cnc(-c2ccccc2)nc1Oc1ccc(C)cc1`, the activation was -7.86%. Consider `CCN1CCC(=NNC(=O)c2ccc(C)c([N+](=O)[O-])c2)CC1`, for which the activation was 9.79%.

For `Cc1cccc(C)c1-n1c(C)cc(/C=C2\C(=O)NN(c3ccccc3)C2=O)c1C`, the activation was -7.75%. Consider `Nc1c(-c2ccc(F)cc2)cnn1C1CCS(=O)(=O)C1` (centres undefined), for which the activation is -1.34%. Next, `CCCOn1c(-n2nc(C)cc2C)nc2ccccc2c1=O`: 121% (active); `CCOc1cc(/C=C2/N=C(c3ccc(C(C)(C)C)cc3)OC2=O)cc(Cl)c1OS(C)(=O)=O`: 15.4%. Take `CCOc1ccc(C(CCc2ccccc2)NC(=O)c2ccc(OC)c(OC)c2)cc1OCC` (centres undefined): the activation was -8.44%. Next, `CCC(=O)Nc1ccc2nc(C)n(Cc3ccccc3Cl)c(=O)c2c1`: -5.54%.

`Clc1ccc(-c2nnc(-c3ccccc3)nc2N2CCSCC2)cc1`: the activation was 6.76%. With `O=C(/C=C/Nc1ccccc1OC(F)(F)F)C(F)(F)F`, the activation is 10.9%. As for `CCOC(=O)c1c(C)oc2cc(Br)c(OCC(N)=O)cc12`, the figure is -3.13%. As for `COc1cc(NS(=O)(=O)c2ccc(N=Cc3c(C)[nH]n(-c4ccccc4)c3=O)cc2)nc(OC)n1`, the figure is -2.69%; as for `CCCn1nnc(NC(=O)COc2ccc(CC)cc2)n1`, 6.08%; as for `CC(C(=O)Nc1ccc(F)c(F)c1F)N1CCCCCC1` (centres undefined), 24.8%.

On to `COc1ccc(C2CC(c3cccs3)=Nc3ccccc3S2)cc1OC` (centres undefined), for which the activation was 3.96%. For `COc1cccc(/C=N/NC(=O)C(=O)N2CCCC2)c1`, the activation was -4.21%. Next, `Cc1nnc(SCC(=O)N/N=C/c2cn(-c3ccccc3)nc2-c2ccc(F)cc2)n1-c1ccccc1`: -16.3%; `COc1ccc(C2C=C(c3ccc(Br)cc3)Nc3nc(NS(C)(=O)=O)nn32)cc1` (centres undefined): 5.63%; `Cc1cccc(N(C(=O)Cc2cccs2)C(C(=O)NC2CCCC2)c2ccsc2)c1` (centres undefined): -6.52%. Next, `Cc1ccc(NC(=S)N/N=C2/CCCc3c(C)cc(C)cc32)cc1`: 10.5%; `CCCC(=O)NC(Nc1ccccc1OC)C(Cl)(Cl)Cl` (centres undefined): -10.4%. As for `Cc1cc(Nc2ccccc2)nc(N)n1`, the figure is 19.9%; as for `CCC1(CC)NC(=O)N(CC(=O)OCC(=O)Nc2ccc(C(F)(F)F)cc2)C1=O`, -31.3%; as for `COc1ccccc1C(=O)n1nc(-c2ccccc2)nc1N`, 13.8%.

`Cc1nn(C)cc1/C=C1\CCC/C(=C\c2cn(C)nc2C)C1=O`: the activation was -13.1%. In the case of `COCC(C)NC(=O)c1ccc(-n2nc(C(F)(F)F)cc2-c2cccs2)cc1` (centres undefined), the activation is 15.7%. In the case of `CCCCNC(=O)CCn1c(=S)[nH]c2cc3c(cc2c1=O)OCO3`, the activation is -3.47%.

In the case of `COc1ccc(CC(=O)c2ccc(O)cc2O)cc1OC`, the activation is 3.51%. As for `O=C1c2ccccc2C(=O)c2c1cccc2N1CCN(CCO)CC1`, the figure is 11.4%.

With `COc1cccc(-c2cc(C(=O)N/N=C/c3ccc(OC)c(COC(C)=O)c3)c3ccccc3n2)c1`, the activation is 0.06%. Next, `O=C1OC(c2ccc(Cl)cc2)=N/C1=C\c1cccnc1`: 34.5%; `Cc1nn(C)c(Oc2ccccc2)c1[N+](=O)[O-]`: -6.86%. As for `Cc1cc(OC(=O)c2c(Cl)cccc2Cl)nc(C)n1`, the figure is 23%; as for `Cc1cccc(-c2nc3c(c(SCC(=O)N4CCOCC4)n2)CCCC3)c1`, 16.6%; as for `CC1=C(C(N)=O)C(c2sccc2C)n2nnnc2N1` (centres undefined), -11.1%. Next, `COc1ccc2c(c1OC)C(=O)OC2c1c(O)nc(SC)n(-c2ccccc2)c1=O` (centres undefined): 1.27%. For the compound `CCOc1ccccc1/C=c1\sc2nc(-c3ccco3)nn2c1=O`, the activation is 53.9% (active). As for `COc1ccc(NC(=O)Cn2c(-c3ccc(OC)cc3)cn(-c3ccc(C)cc3)c2=O)cc1`, the figure is 5.6%.

In the case of `CCCC(O)(c1ccc(OC)cc1)C(CN(C)C)c1ccccc1` (centres undefined), the activation is 8.96%.
